According to ChEMBL document CHEMBL1961873, “Compounds: GSK PKIS; Assays: Nanosyn kinase panel” (2012):
Where “and” joins values, the source holds several entries; their conditions need not be identical. Equal entries are not always repeated.

Tests used:
[1] = target: Glycogen synthase kinase-3 beta (Homo sapiens) (UniProt P49841); conditions: at 1 µM;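 also: reported values are mean percent inhibition of GSK3B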
[2] = target: Homeodomain-interacting protein kinase 1 (Homo sapiens) (UniProt Q86Z02); conditions: at 0.1 µM
[3] = target: Homeodomain-interacting protein kinase 1 (Homo sapiens) (UniProt Q86Z02); conditions: at 1 µM
[4] = target: T1, Homeodomain-interacting protein kinase 4 (Homo sapiens) (UniProt Q8NE63); conditions: at 0.1 µM
T1 sequence (whole entry): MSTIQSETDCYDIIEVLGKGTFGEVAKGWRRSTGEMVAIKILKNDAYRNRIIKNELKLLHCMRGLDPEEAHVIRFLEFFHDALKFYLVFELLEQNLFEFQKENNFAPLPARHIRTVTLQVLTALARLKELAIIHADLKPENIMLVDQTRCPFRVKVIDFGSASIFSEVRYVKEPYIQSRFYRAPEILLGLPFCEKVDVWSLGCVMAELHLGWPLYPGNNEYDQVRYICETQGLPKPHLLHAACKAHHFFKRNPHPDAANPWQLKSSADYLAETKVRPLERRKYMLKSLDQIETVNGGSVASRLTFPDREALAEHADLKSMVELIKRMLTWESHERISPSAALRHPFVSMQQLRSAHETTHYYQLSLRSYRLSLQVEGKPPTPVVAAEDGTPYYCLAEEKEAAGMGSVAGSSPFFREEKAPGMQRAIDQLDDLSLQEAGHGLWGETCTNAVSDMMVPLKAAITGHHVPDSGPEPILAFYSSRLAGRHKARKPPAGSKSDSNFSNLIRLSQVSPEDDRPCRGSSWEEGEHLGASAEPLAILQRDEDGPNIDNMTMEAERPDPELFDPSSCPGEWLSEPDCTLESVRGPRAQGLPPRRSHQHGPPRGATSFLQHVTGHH

[5] = target: T1, Homeodomain-interacting protein kinase 4 (Homo sapiens); conditions: at 1 µM
[6] = target: Mitogen-activated protein kinase 9 (Homo sapiens) (UniProt P45984); conditions: at 0.1 µM
[7] = target: Mitogen-activated protein kinase 9 (Homo sapiens) (UniProt P45984); conditions: at 1 µM
[8] = target: Mitogen-activated protein kinase 1 (Homo sapiens) (UniProt P28482); conditions: at 0.1 µM
[9] = target: Mitogen-activated protein kinase 1 (Homo sapiens) (UniProt P28482); conditions: at 1 µM
[10] = target: Mitogen-activated protein kinase 3 (Homo sapiens) (UniProt P27361); conditions: at 0.1 µM
[11] = target: Mitogen-activated protein kinase 3 (Homo sapiens) (UniProt P27361); conditions: at 1 µM
[12] = target: SRSF protein kinase 3 (Homo sapiens) (UniProt Q9UPE1); conditions: at 0.1 µM
[13] = target: SRSF protein kinase 3 (Homo sapiens) (UniProt Q9UPE1); conditions: at 1 µM
[14] = target: Mitogen-activated protein kinase 14 (Homo sapiens) (UniProt Q16539); conditions: at 0.1 µM
[15] = target: Mitogen-activated protein kinase 14 (Homo sapiens) (UniProt Q16539); conditions: at 1 µM
[16] = target: Mitogen-activated protein kinase 11 (Homo sapiens) (UniProt Q15759); conditions: at 0.1 µM
[17] = target: Mitogen-activated protein kinase 11 (Homo sapiens) (UniProt Q15759); conditions: at 1 µM
[18] = target: T2, Mitogen-activated protein kinase 13 (Homo sapiens) (UniProt O15264); conditions: at 0.1 µM
T2 sequence (whole entry): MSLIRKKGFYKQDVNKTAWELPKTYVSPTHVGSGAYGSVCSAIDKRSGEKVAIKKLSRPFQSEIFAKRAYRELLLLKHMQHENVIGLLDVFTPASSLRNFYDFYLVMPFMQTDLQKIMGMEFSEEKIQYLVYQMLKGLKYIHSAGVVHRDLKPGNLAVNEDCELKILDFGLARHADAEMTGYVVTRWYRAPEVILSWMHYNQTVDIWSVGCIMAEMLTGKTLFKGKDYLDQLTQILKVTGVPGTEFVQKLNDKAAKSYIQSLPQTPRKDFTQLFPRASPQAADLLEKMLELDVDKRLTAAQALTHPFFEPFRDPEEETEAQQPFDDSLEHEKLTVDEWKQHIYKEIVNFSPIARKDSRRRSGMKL

[19] = target: T2, Mitogen-activated protein kinase 13 (Homo sapiens); conditions: at 1 µM
[20] = target: T3, Mitogen-activated protein kinase 12 (Homo sapiens) (UniProt P53778); conditions: at 0.1 µM
T3 sequence (whole entry): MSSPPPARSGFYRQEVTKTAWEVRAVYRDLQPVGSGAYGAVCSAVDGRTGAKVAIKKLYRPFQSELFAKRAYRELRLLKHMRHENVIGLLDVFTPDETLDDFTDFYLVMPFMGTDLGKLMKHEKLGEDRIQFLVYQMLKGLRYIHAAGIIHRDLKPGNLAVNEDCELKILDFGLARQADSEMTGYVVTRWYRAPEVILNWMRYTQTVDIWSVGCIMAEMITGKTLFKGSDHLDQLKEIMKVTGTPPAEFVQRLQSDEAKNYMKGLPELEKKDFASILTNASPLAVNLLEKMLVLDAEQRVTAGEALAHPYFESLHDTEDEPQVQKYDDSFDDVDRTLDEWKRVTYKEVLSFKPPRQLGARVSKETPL

Sequence of Mitogen-activated protein kinase 3 (Homo sapiens) (P27361 whole entry): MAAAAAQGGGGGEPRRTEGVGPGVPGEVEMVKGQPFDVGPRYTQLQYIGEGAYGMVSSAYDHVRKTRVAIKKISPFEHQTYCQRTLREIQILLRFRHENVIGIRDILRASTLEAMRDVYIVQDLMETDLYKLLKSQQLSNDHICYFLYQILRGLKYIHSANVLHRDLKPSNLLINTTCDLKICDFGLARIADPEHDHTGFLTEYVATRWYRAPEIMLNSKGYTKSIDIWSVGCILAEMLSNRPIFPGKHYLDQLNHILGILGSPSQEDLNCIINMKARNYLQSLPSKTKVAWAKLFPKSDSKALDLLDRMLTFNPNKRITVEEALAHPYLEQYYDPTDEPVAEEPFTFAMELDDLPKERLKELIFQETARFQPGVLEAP
Sequence of Glycogen synthase kinase-3 beta (Homo sapiens) (P49841 whole entry, looked up): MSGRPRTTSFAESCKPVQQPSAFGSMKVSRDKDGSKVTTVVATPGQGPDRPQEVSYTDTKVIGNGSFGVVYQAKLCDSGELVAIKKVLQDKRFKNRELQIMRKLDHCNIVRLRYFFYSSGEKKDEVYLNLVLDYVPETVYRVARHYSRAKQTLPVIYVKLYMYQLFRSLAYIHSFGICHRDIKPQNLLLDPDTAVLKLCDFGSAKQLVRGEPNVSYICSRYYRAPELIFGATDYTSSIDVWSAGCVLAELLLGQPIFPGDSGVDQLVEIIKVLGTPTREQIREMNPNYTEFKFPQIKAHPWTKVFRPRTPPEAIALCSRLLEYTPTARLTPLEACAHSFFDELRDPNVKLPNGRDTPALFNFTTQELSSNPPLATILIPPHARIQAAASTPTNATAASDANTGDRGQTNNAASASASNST
Sequence of SRSF protein kinase 3 (Homo sapiens) (Q9UPE1 whole entry): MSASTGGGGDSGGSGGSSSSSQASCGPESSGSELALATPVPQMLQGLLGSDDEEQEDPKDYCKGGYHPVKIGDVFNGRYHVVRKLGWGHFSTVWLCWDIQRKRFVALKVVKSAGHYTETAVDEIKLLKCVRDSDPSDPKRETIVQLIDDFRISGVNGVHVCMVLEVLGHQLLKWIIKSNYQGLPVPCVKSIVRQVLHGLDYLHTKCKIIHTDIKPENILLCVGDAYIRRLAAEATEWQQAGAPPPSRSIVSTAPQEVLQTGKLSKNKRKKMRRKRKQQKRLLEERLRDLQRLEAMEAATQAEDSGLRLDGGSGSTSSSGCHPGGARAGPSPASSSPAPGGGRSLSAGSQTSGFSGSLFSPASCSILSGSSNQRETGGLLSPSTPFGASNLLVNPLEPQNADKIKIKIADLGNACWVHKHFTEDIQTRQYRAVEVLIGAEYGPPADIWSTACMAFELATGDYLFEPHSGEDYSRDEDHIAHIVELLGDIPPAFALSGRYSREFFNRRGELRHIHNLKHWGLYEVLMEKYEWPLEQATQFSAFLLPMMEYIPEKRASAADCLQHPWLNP
Sequence of Mitogen-activated protein kinase 11 (Homo sapiens) (Q15759 whole entry): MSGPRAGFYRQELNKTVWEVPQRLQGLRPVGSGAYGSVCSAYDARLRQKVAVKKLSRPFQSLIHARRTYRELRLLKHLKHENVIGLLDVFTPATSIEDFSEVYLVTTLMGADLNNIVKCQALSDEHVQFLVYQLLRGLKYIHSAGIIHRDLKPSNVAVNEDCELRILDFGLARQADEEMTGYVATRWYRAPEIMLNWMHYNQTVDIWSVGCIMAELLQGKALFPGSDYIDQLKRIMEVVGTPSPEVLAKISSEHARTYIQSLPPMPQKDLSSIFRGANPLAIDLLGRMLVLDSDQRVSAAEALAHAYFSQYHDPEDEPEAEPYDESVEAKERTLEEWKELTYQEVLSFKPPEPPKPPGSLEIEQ
Sequence of Homeodomain-interacting protein kinase 1 (Homo sapiens) (Q86Z02 whole entry, looked up): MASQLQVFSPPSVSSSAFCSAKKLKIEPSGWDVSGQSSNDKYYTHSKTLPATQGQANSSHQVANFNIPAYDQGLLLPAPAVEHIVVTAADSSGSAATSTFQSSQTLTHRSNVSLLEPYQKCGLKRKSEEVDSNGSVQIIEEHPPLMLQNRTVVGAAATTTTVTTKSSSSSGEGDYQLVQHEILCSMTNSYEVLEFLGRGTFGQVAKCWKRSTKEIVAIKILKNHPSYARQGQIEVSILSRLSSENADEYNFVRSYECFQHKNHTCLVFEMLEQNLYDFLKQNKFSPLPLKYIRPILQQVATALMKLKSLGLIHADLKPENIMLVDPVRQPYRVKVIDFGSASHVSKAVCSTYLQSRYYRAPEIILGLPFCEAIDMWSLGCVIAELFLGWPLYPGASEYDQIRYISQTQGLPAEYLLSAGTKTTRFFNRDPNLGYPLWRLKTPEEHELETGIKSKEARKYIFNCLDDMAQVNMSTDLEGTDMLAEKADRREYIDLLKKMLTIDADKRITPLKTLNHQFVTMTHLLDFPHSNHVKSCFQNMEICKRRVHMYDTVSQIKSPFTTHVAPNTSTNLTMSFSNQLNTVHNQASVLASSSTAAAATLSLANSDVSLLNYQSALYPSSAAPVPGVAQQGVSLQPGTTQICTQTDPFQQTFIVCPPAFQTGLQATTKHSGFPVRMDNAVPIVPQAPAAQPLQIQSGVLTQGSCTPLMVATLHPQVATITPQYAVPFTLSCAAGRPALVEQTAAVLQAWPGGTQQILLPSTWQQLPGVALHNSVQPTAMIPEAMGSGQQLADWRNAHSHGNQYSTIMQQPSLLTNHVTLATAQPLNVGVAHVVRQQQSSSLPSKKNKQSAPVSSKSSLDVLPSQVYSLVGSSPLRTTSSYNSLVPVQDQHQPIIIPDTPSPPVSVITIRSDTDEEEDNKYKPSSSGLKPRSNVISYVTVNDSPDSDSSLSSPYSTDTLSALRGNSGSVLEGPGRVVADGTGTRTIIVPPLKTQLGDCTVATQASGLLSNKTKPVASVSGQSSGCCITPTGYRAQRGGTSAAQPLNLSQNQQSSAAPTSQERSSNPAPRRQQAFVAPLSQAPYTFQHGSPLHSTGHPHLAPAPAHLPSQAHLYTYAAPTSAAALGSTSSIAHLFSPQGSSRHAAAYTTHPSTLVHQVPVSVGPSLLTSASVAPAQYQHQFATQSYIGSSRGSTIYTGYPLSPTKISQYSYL
Sequence of Mitogen-activated protein kinase 14 (Homo sapiens) (Q16539 whole entry): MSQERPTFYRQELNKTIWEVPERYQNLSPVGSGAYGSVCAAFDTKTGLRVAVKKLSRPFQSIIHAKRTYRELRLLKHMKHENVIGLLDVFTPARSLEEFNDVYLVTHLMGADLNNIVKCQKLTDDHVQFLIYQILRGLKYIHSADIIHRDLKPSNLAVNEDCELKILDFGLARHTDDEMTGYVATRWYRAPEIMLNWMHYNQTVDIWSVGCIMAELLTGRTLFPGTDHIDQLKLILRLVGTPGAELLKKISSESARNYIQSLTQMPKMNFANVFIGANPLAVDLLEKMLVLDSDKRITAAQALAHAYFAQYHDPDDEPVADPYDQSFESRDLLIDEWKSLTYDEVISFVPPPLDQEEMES
Sequence of Mitogen-activated protein kinase 1 (Homo sapiens) (P28482 whole entry): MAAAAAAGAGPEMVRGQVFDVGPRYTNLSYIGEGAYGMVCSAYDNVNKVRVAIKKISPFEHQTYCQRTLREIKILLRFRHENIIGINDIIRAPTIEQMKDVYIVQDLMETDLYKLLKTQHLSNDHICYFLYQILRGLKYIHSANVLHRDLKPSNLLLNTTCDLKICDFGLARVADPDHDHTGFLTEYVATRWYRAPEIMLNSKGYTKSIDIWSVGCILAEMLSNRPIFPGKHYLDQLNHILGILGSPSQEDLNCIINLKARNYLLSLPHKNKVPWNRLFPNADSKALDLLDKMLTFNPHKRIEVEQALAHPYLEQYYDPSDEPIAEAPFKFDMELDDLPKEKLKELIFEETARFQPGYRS
Sequence of Mitogen-activated protein kinase 9 (Homo sapiens) (P45984 whole entry, looked up): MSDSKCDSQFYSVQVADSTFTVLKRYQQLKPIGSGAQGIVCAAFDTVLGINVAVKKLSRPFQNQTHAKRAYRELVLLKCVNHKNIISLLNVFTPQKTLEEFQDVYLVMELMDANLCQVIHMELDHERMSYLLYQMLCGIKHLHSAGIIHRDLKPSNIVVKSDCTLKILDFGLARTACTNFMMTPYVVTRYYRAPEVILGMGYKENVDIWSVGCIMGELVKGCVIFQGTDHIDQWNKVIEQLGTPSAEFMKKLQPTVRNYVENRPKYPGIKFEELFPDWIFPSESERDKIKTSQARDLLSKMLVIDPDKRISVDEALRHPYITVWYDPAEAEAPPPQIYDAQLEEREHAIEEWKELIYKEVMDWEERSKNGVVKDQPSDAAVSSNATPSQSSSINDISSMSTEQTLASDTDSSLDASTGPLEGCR

SMILES | inhibition [1] | inhibition [2] | inhibition [3] | inhibition [4] | inhibition [5] | inhibition [6] [%] | inhibition [7] [%] | inhibition [8] [%] | inhibition [9] | inhibition [10] | inhibition [11] | inhibition [12] | inhibition [13] | inhibition [14] [%] | inhibition [15] [%] | inhibition [16] [%] | inhibition [17] [%] | inhibition [18] [%] | inhibition [19] [%] | inhibition [20] [%]
CNC(=O)c1cncc(/C=C/c2ccccc2C)c1 | 10.8% | 2.37% | 3.05% | 3.2% | 3.78% | 3.59 | 5.08 | 7.05 | 5.85% | 4.41% | 4.66% | -0.87% | 3.21% | 3.76 | 6.09 | 4.82 | 7.21 | 4.01 | 3.77 | 1.29
CS(=O)(=O)CCNCc1ccc(-c2ccc3ncnc(Nc4ccc(OCc5cccc(C(F)(F)F)c5)cc4)c3c2)o1 | 3.05% | -0.56% | 2.78% | 0.9% | 7.06% | 3.75 | 7.64 | 5.63 | 5.84% | 4.22% | 5% | -2.18% | -0.47% | 11.9 | 13.9 | 1.8 | 5.06 | 5.4 | 5.66 | 3.43
CS(=O)(=O)Nc1ccc(-c2cc(-c3ccccc3)cc(C(N)=O)c2N)cc1 | 3.26% | -3.53% | 2.26% | 0.57% | 2.28% | 0.94 | 1.19 | 4.56 | 2.91% | 2.82% | 2.24% | -1.51% | -0.01% | 1.19 | 0.84 | 1.8 | 0.17 | 1.96 | 0.64 | 0.99
COc1ccc(-c2nn3ncccc3c2-c2ccnc(Nc3ccc(F)c(F)c3)n2)cc1 | 5% | 3.8% | 4.38% | 1.49% | 1.58% | 7.25 | 23.9 | 4.91 | 5.09% | 3.11% | 6.78% | -0.12% | 3.15% | 33 | 81 | 11.9 | 50.9 | 0.5 | 3.31 | 4.66
O=C(Nc1n[nH]c2nnc(-c3cccnc3)cc12)C1CC1 | 81.5% | 33.6% | 74% | 0.58% | 8.84% | 0.33 | 1.3 | 0.58 | 2.75% | 0.53% | 0.8% | -0.02% | -4.68% | -0.2 | -1.37 | 0.57 | 2.39 | -0.07 | 5.16 | 0.25
COc1cc(N2CCN(C(C)C)CC2)ccc1Nc1nc(Nc2cccc(F)c2C(=O)O)c2cc[nH]c2n1 | 6.19% | 4.97% | 23.6% | 5.89% | 22.7% | 26.4 | 72.5 | 5.18 | 6.34% | 5.83% | 5.94% | -1.11% | 3.96% | 6.33 | 9.12 | 3.15 | 5.38 | 4.97 | 4.09 | 0.95
NC(=O)c1ccc2c(-c3ccnc(NCCCO)n3)c(-c3ccc(F)cc3)nn2c1 | 41.3% | 1.65% | 4.85% | 5.71% | 7.94% | 38 | 82.2 | 1.98 | 14.9% | 4.06% | 8.87% | 1.36% | 1.23% | 74.9 | 86.4 | 49.5 | 68.7 | 1.5 | 6.27 | 2.09
COc1ccccc1-c1cc(/C=C2\C(=O)Nc3ncc(Br)cc32)cc(Br)c1O | 8.88% | 0.74% | 7.53% | 0.6% | 10.9% | 3.44 | 8.54 | 3.26 | 4.68% | 4.03% | 2.3% | 0.86% | -0.04% | 2.73 | 11.3 | 5.59 | 5.73 | 0.15 | 9.18 | 2.49
Nc1nccc(-c2c(-c3ccc(F)cc3)ncn2C2CCNCC2)n1 | 2.45% and 5.63% | -0.66% and 2.64% | 7.61% and 4.5% | 0.4% and 1.82% | 8.1% and 1.64% | – | – | -4.78 | 0.6% and 1.9% | -1.7% and 0.12% | 1.29% and 5.05% | -1.41% and 0.32% | -1.34% and 0.18% | – | – | – | – | – | – | –
